Data on 99 compounds can be found in PubChem BioAssay AID1022 (Emory University Molecular Libraries Screening Center, 2008).

Structures are written as SMILES. About 3,300 (1.5%) of roughly 220,000 compounds were called active. For the sample, actives were picked, then their nearest neighbours and some compounds at random. Unmarked numbers belong to inactive results.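 The calls were made as follows: active = compounds that cut the protein-peptide binding signal by more than 50% relative to plate controls in a single-dose test; inactive = the rest.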

The target of this experiment is Induced myeloid leukemia cell differentiation protein Mcl-1 (Homo sapiens) (UniProt Q07820). Put plainly: Mcl-1/Noxa binding inhibitors, primary screen, biochemical, TR-FRET, 1536-well (AID 1022).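 Also: His-tagged Mcl-1 with rhodamine Noxa BH3 peptide and terbium anti-His antibody; 0% = Mcl-1 plus Noxa peptide wells and 100% = peptide-only wells.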 To be noted: TR-FRET Mcl-1/Noxa peptide binding, 2 h; at 21.7 µM; hits give high values.
Induced myeloid leukemia cell differentiation protein Mcl-1 (Homo sapiens), sequence (Q07820 whole entry, looked up): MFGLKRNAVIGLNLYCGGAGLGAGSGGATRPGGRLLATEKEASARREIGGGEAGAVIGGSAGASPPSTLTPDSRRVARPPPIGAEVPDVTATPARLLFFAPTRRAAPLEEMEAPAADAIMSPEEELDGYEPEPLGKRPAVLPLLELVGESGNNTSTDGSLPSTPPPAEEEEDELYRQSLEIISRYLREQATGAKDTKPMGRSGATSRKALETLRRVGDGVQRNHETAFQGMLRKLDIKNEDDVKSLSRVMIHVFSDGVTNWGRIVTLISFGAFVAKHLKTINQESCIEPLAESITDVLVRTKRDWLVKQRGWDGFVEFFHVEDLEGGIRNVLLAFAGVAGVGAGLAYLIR
`O=S(=O)([N-]c1nc2ccccc2nc1-[n+]1ccc(Cc2ccccc2)cc1)c1ccc(Br)s1`: the inhibition (as a rule, the relative decrease from the control value, in per cent) was 15.5%.

For the compound `COC(=O)c1ccc(S(=O)(=O)NCc2ccccc2)n1C`, the inhibition is 8.72%.

For `O=C1CCCC(O)=C1N=Nc1ccc(S(=O)(=O)N2CCOCC2)cc1`, the inhibition is 23.9%.

As to `COC(C[C@H](O)CC(=O)COCc1ccccc1)OC`, the inhibition was 3.71%.

With `CCC1=C/C(=C\c2ccc3c(c2)OCO3)C(=O)S1`, the inhibition was 55.4% (active).

On to `COc1ccc(-c2cn(-c3ccc(OC)cc3)c(=S)[nH]2)cc1`, for which the inhibition is 11.3%.

For the compound `CN=c1scc(-c2cc(OC)ccc2OC)n1/N=C/c1c(C)[nH]c2ccccc12`, the inhibition was 56.7% (active).

As to `C=CCn1c(SCC(=O)CC(=O)OCC)nc2cc(C(=O)N3CCC(C(N)=O)CC3)ccc2c1=O`, the inhibition is -5.71%.

`Oc1ccccc1N1CCN(C(=S)NCc2ccccc2)CC1`: the inhibition was 16.6%.

With `Cc1ccc(S(=O)(=O)N/N=C\c2cc3c(cc2[N+](=O)[O-])OCO3)cc1`, the inhibition is 35.1%.

On to `O=C(N/N=C/c1ccc([N+](=O)[O-])o1)c1cccc(S(=O)(=O)N2CCOCC2)c1`, for which the inhibition is 5.84%.

On to `Cc1c(NC(=O)C(=O)N/N=C/c2cccs2)c(=O)n(-c2ccccc2)n1C`, for which the inhibition is -17.4%.

Regarding `COC(=O)CC1=NN(c2nc(C)cc(C)n2)C(=O)C1`, the inhibition was 68% (active).

For `C/C(Cc1ccccc1)=N\NC(=O)CNC(=O)c1ccccc1Cl`, the inhibition is -7.79%.

For the compound `CCOc1cccc(/C=N/N2C(=O)CSC2=S)c1O`, the inhibition was 37.8%.

For `S=c1[nH]nc(-c2cccnc2)n1/N=C/C(Cl)=C\c1ccccc1`, the inhibition was 32.3%.

Turning to `CCOC(=O)N1CCN(C(=O)c2ccc(S(=O)(=O)c3ccc(C)cc3)c(NC(C)=O)c2)CC1`, the inhibition was 2.03%.

On to `Cc1ccc(C(=O)Cn2cc([N+](=O)[O-])nc2C)cc1`, for which the inhibition is -26.9%.

As to `CNC1(c2nnnn2-c2c(C)cccc2C)CCOC(C)(C)C1` (centres undefined), the inhibition is -14.2%.

With `COC(=O)c1sc2[nH]c(=S)n(N)c(=O)c2c1C`, the inhibition was 52.1% (active).

For the compound `COc1ccc(NC(=S)NCCN2CCC(C)CC2)cc1`, the inhibition was 19.6%.

On to `c1ccc(CSc2nnc(-c3ccco3)c(-c3ccco3)n2)cc1`, for which the inhibition is 108% (active).

On to `O=C(NCc1cc(C(F)(F)F)cc(C(F)(F)F)c1)C1CC(c2cccc(F)c2)=NO1` (centres undefined), for which the inhibition was -14.9%.

In the case of `Cc1ccc(C(=O)NNC2=Nc3cc([N+](=O)[O-])ccc3OC2)cc1`, the inhibition is 8.97%.

Consider `CN1CCN(c2ccc(S(=O)(=O)Nc3ccccc3)cc2[N+](=O)[O-])CC1`, for which the inhibition was -7.35%.

Take `Cc1ccc(-c2n[nH]c(=S)n2/N=C/c2cc3c(cc2[N+](=O)[O-])OCO3)cc1`: the inhibition was 63.6% (active).

Take `Cc1ccnc(N2CCC(C(=O)NC3CCCCCC3)CC2)n1`: the inhibition is -9.93%.

Regarding `CCCCCCCC(=O)OC(CN1CCCCCC1)CN1CCCC1=O` (centres undefined), the inhibition was -0.02%.

Regarding `OCC1(Cc2ccccc2C(F)(F)F)CCN(Cc2ccncc2)CC1`, the inhibition was 13.3%.

As for `NNC(=O)c1oc2nc(-c3ccccc3)cc(-c3ccco3)c2c1N`, the inhibition was 72.9% (active).

`O=C(NCCCc1ccccc1)C1CCC(CNc2c(N3CCCCC3)c(=O)c2=O)CC1` (centres undefined): the inhibition is -3.38%.

For the compound `Oc1ccc2ccccc2c1N=Nc1nccs1`, the inhibition is -81.5%.

For the compound `Fc1cc(F)c2nc(Nc3nc4c(F)cccc4s3)sc2c1`, the inhibition was -45.8%.

In the case of `CCN(CC)C(=O)c1ccc(O)c(OC)c1`, the inhibition was 4.61%.

With `NC(=O)c1ccc(NC(=O)COC(=O)c2ccc([N+](=O)[O-])cc2)cc1`, the inhibition was -10.3%.

With `Clc1cccc(-c2nc3nc4ccccc4nc3n2Cc2ccco2)c1`, the inhibition is 4.89%.

With `C/C(=N/Nc1nc(-c2ccccc2)c(CC(=O)O)s1)c1ccccc1`, the inhibition was 55.8% (active).

Consider `C=CCn1c2ccccc2c2nnc(SCc3[nH]c(=O)[nH]c3C(=O)CCCCC(=O)OCC)nc21`, for which the inhibition is 52.5% (active).

For the compound `COc1ccc(CCNC(=O)C(Sc2ccccn2)c2ccccc2)cc1OC` (centres undefined), the inhibition was -11.6%.

For the compound `COc1ccc(NC(=O)/C(C#N)=C\c2cc(OC)c(OCc3ccc(C(=O)O)cc3)cc2Br)cc1`, the inhibition was 61.8% (active).

Take `Cc1cccc2c1-c1sc(C(=O)NCCCN3CCc4ccccc4C3)cc1CO2`: the inhibition was 11%.

`Cc1ccc(N2NC(=O)/C(=C/C=C/c3ccco3)C2=O)cc1C`: the inhibition is 6.33%.

For the compound `CCOC(=O)c1cn[nH]c1NC(=S)Nc1ccccc1`, the inhibition was 18.3%.

`COc1ccc(CCNCC(O)Cn2ccc3ccccc32)cc1OC` (centres undefined): the inhibition was 15.7%.

In the case of `Cc1c(C(=O)N/N=C/c2ccccc2)[nH]c2c([N+](=O)[O-])cccc12`, the inhibition is 21%.

On to `O=C(NCCN1CCOCC1)c1ccc2c(c1)N(Cc1ccc(Cl)cc1)CCS2`, for which the inhibition is 16.4%.

With `CCOC(=O)c1ccc(S(=O)(=O)N(CCO)Cc2cc3cc(OC)c(OC)cc3[nH]c2=O)cc1`, the inhibition is -2.09%.

As for `Cc1cc(-c2n[nH]c(=S)n2/N=C/c2ccco2)n[nH]1`, the inhibition is 5.82%.

`COc1ccc2nc(NC(=O)NC3CCCCC3)sc2c1`: the inhibition is -0.53%.

For `CC(C)(C)NC(=O)Cn1cnc2cc([N+](=O)[O-])ccc2c1=O`, the inhibition was 27.1%.

As to `Cn1nccc1NC(=O)Nc1ccc(OC(F)(F)F)cc1`, the inhibition is -2.66%.

As for `Cc1cc(C)n(C(=O)c2ccc(C)c(S(=O)(=O)N3CCOCC3)c2)n1`, the inhibition is 72.5% (active).

Consider `O=C(O)c1ccc(NC(=O)c2cn(-c3ccccc3)nc2-c2ccc(Cl)cc2)cc1`, for which the inhibition is 17.5%.

Regarding `CCc1ccccc1N1C(=O)C2C3CC(=O)C(c4ccccc43)C2C1=O` (centres undefined), the inhibition is 1.91%.

In the case of `CC(C)NC(=O)NNc1c(Cl)cncc1Cl`, the inhibition is 3.37%.

In the case of `Cc1ccc(C(=O)N/C(=C\c2ccco2)C(=O)NC2CCS(=O)(=O)C2)cc1` (centres undefined), the inhibition was 2.28%.

As to `Cc1ccc(OS(=O)(=O)c2ccc(-c3csc(C)n3)s2)c(C)c1`, the inhibition was 10.9%.

For the compound `Cc1ccc(N=Nc2c(C)[nH]n(-c3ccccc3)c2=O)cc1`, the inhibition is 23.8%.

For `COc1ccc(N2C(=O)C3C(C2=O)C(C(=O)c2ccccc2)N2CCCC32)cc1` (centres undefined), the inhibition is 2.44%.

Consider `CN(C)NC(=O)c1csnc1-c1c(Cl)cccc1Cl`, for which the inhibition was 8.82%.

Turning to `Cn1c2c(c(=O)n(C)c1=O)C(c1cccc(F)c1)C(C#N)=C(N)O2` (centres undefined), the inhibition was -5.47%.

In the case of `Cc1cc(C(=O)N/N=C/c2ccc(O)c([N+](=O)[O-])c2)c(C)n1-c1ccc(F)cc1`, the inhibition was 87.3% (active).

For `COc1ccc(NC(=O)/C(Cl)=C(/Cl)S(=O)Cc2ccc(C)cc2)cn1` (centres undefined), the inhibition was 65.8% (active).

In the case of `N#C/C(=C/c1ccc(-c2ccccc2[N+](=O)[O-])o1)C(=O)NCCN1CCCCC1`, the inhibition was 26.3%.

As for `COc1ccccc1OCC(=O)O/N=C(\N)c1ccccn1`, the inhibition is 17.8%.

For `COc1ccc(/C=C/c2nnc(NC(=O)C(C)C)s2)cc1`, the inhibition is 12.2%.

Turning to `COc1cc2c(cc1O)[C@H](Cc1ccc(Oc3cc(C[C@@H]4NCCc5cc(OC)c(O)cc54)ccc3O)cc1)NCC2`, the inhibition is 64.4% (active).

For the compound `Cc1cc(C)c2c3c(sc2n1)C(c1ccccc1)C(C#N)=C(N)O3` (centres undefined), the inhibition was -16.3%.

Take `CC(C)C(NC(=O)c1ccc(Cl)cc1)C(=O)O` (centres undefined): the inhibition is 1.56%.

With `COc1ccc2nc(NC(=O)c3ccc(Br)s3)sc2c1`, the inhibition is 15.7%.

As to `Cc1cc(C)cc(NC(=O)C2CCN(c3nc(C)cc(C)n3)CC2)c1`, the inhibition was -11.6%.

As for `CC1(C)CC(=O)C(N=Nc2c(F)cccc2F)=C(O)C1`, the inhibition is -2.76%.

In the case of `COc1cc(C(=O)Nn2c(O)c(C3=c4ccccc4=NC3=O)sc2=S)ccc1O`, the inhibition was 58.1% (active).

As to `CC1CCN(c2ccc([N+](=O)[O-])c(SCCO)c2)CC1`, the inhibition is -16%.

`CCc1cc(C(=O)c2ccc(OC)cc2)c(NC(=O)CN2CCN(C)CC2)s1`: the inhibition is 0.41%.

Turning to `Cc1[nH]n(-c2ccccc2)c(=O)c1N=Nc1ccccc1C(=O)N1CCCCC1`, the inhibition is 11.2%.

For `O=C(NNC(=O)c1cnccc1C(F)(F)F)c1ccc(Cl)cc1`, the inhibition was 11.9%.

As for `Cc1nnc(SCC(=O)N/N=C/c2cn(-c3ccccc3)nc2-c2ccc(F)cc2)n1-c1ccccc1`, the inhibition is -13.4%.

`CCc1nnc(NC(=O)/C=C/c2ccc(C)o2)s1`: the inhibition was 19.4%.

Consider `CCCCCCCN=C(C)c1ccccc1O`, for which the inhibition was -3.31%.

On to `O=C1/C(=C/c2ccc3c(c2)OCO3)CCC/C1=C\c1ccc2c(c1)OCO2`, for which the inhibition was -7.31%.

With `O=C(Cn1nnc(-c2ccccc2)n1)NCc1ccccc1`, the inhibition is -34.6%.

On to `CN(C(=O)CCn1c(=S)oc2ccccc21)C1CCCCC1`, for which the inhibition was -15.3%.

Turning to `O=C1/C(=C/c2coc3ccc(O)cc3c2=O)SC(=S)N1c1ccccc1`, the inhibition was 56.9% (active).

Regarding `COc1ccc(OC)c(C(c2nnnn2C(C)(C)C)N2CCc3ccccc3C2)c1` (centres undefined), the inhibition is 23.3%.

Regarding `O=C(OCC1O[C@@H](OC(=O)c2cc(O)c(O)c(O)c2)[C@@H](OC(=O)c2cc(O)c(O)c(O)c2)[C@@H](OC(=O)c2cc(O)c(O)c(O)c2)[C@@H]1OC(=O)c1cc(O)c(O)c(O)c1)c1cc(O)c(O)c(O)c1` (some centres undefined), the inhibition is 114% (active).

Regarding `C=CCN(c1ccccc1C(=O)NCC(=O)OCC)S(=O)(=O)c1ccc(C)cc1`, the inhibition was 8.19%.

`CC(=O)Nc1ccc(CC#N)cc1`: the inhibition is -4.22%.

As for `CC1CCN(Cc2nc(-c3ccc(Cl)cc3)no2)CC1`, the inhibition is 11%.

As for `N#Cc1c(C(F)(F)F)cc(-c2cccs2)nc1N1CCCCC1`, the inhibition is -6.66%.

For the compound `CCN(CC)CCN(C(=O)c1ccc(N2C(=O)CCC2=O)cc1)c1nc2cc3c(cc2s1)OCO3`, the inhibition is 59.3% (active).

As to `Cc1ccc(CSc2nnc(-c3cnccn3)n2C)cc1`, the inhibition was 2.82%.

Take `COc1ccc(C/C(N)=N/OC(=O)c2ccco2)cc1OC`: the inhibition is 64.8% (active).

Turning to `Cc1[nH]c2ccccc2c1/C=N\NC(=O)Cn1nnc(-c2ccccc2)n1`, the inhibition was 62.8% (active).

As for `Cc1nc(N)sc1N=Nc1c(C)n(C)n(-c2ccccc2)c1=O`, the inhibition is 13%.

`CCc1nnc(NC(=O)c2cccc(S(=O)(=O)N(C)c3ccc(OC)cc3)c2)s1`: the inhibition is 10.9%.

For the compound `COc1ccc(CN2CCOC2=O)cc1OC`, the inhibition is 6.85%.

For the compound `CC1=C/C(=N\S(=O)(=O)c2ccccc2)C(C(C)C)=CC1=O`, the inhibition was 17%.

As to `CC1=C(C(=O)Nc2ccccc2)C(c2ccco2)C(C#N)=C(SCC(N)=O)N1` (centres undefined), the inhibition was 5.4%.
